Experimental data published in the supplement of paper PMC10849652.
Targets with a hit are over-represented here; the source holds about 7,900 in all. About 0.6% of all pairs of compound and target were hits.

Legend:
Experiment in all cases: log2 fold change, soluble protein after heating vs DMSO (PISA); higher = thermal stabilisation; K562 cells, 10 uM, 30 min; active = over 0.2 and 3.5 SD of the protein, either way, in both replicates (recomputed)
[1] = compound: COC1=CC=C(C=C1)CN2C=CC3=C2C=C(C=C3)C(=O)NO
Outline: (§1)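 K562 cells at 2×10^6 cells/mL were treated with 10 μM compound for 30 min. Aliquots were heated for 3 min across 48°C-58°C, pooled, and extracted in PBS with 0.5% NP-40 at 4°C; soluble protein was the supernatant after 21,000xg for 90 min. Soluble protein was quantified by TMTpro 16plex LC-MS/MS with channel sums equalised, and reported as log2 fold change in thermal stability against DMSO controls, with values from duplicates.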

filanesib = compound: CON(C)C(=O)N1N=C(c2cc(F)ccc2F)S[C@@]1(CCCN)c1ccccc1 [filanesib]
Outline: as §1

zotarolimus = compound: CO[C@H]1C[C@@H]2CC[C@@H](C)[C@@](O)(O2)C(=O)C(=O)N2CCCC[C@H]2C(=O)O[C@H]([C@H](C)C[C@@H]2CC[C@H](n3cnnn3)[C@H](OC)C2)CC(=O)[C@H](C)/C=C(\C)[C@@H](O)[C@@H](OC)C(=O)[C@H](C)C[C@H](C)/C=C/C=C/C=C/1C [zotarolimus]
Outline: as §1

idasanutlin = compound: COc1cc(C(=O)O)ccc1NC(=O)[C@@H]1N[C@@H](CC(C)(C)C)[C@](C#N)(c2ccc(Cl)cc2F)[C@H]1c1cccc(Cl)c1F [idasanutlin]
Outline: as §1

alisertib = compound: COc1cc(Nc2ncc3c(n2)-c2ccc(Cl)cc2C(c2c(F)cccc2OC)=NC3)ccc1C(=O)O [alisertib]
Outline: as §1

[2] = compound: COc1cc2nc(-c3cc(F)ccc3O)nc(N[C@@H]3CNC[C@H]3C(C)(C)O)c2cc1OC
Outline: as §1

gefitinib = compound: COc1cc2ncnc(Nc3ccc(F)c(Cl)c3)c2cc1OCCCN1CCOCC1 [gefitinib]
Outline: as §1

[3] = compound: COc1cccc2cc(-c3nc([C@H]4CC[C@H](C(=O)O)CC4)n4ncnc(N)c34)[nH]c12
Outline: as §1

lapatinib = compound: CS(=O)(=O)CCNCc1ccc(-c2ccc3ncnc(Nc4ccc(OCc5cccc(F)c5)c(Cl)c4)c3c2)o1 [lapatinib]
Outline: as §1

pictilisib = compound: CS(=O)(=O)N1CCN(Cc2cc3nc(-c4cccc5[nH]ncc45)nc(N4CCOCC4)c3s2)CC1 [pictilisib]
Outline: as §1

[4] = compound: CS(=O)(=O)c1ccc(-c2cnc(N)c(C(=O)Nc3ccccc3)n2)cc1
Outline: as §1

crizotinib = compound: C[C@@H](Oc1cc(-c2cnn(C3CCNCC3)c2)cnc1N)c1c(Cl)ccc(F)c1Cl [crizotinib]
Outline: as §1

[5] = compound: C[C@@H]1COCCN1C2=NC(=NC(=C2)C3(CC3)S(=O)(=O)C)C4=C5C=CNC5=CC=C4
Outline: as §1

[6] = compound: C[C@H](C1=CC=C(C=C1)C(=O)NC2=C3C=CNC3=NC=C2)N
Outline: as §1

duvelisib = compound: C[C@H](Nc1ncnc2nc[nH]c12)c1cc2cccc(Cl)c2c(=O)n1-c1ccccc1 [duvelisib]
Outline: as §1

gandotinib = compound: Cc1cc(Nc2cc(CN3CCOCC3)c3nc(C)c(Cc4ccc(Cl)cc4F)n3n2)n[nH]1 [gandotinib]
Outline: as §1

tozasertib = compound: Cc1cc(Nc2cc(N3CCN(C)CC3)nc(Sc3ccc(NC(=O)C4CC4)cc3)n2)n[nH]1 [tozasertib]
Outline: as §1

[7] = compound: Cc1cc(SCc2sc(-c3ccc(C(F)(F)F)cc3)nc2C)ccc1OCC(=O)O
Outline: as §1

doramapimod = compound: Cc1ccc(-n2nc(C(C)(C)C)cc2NC(=O)Nc2ccc(OCCN3CCOCC3)c3ccccc23)cc1 [doramapimod]
Outline: as §1

ispinesib = compound: Cc1ccc(C(=O)N(CCCN)[C@@H](c2nc3cc(Cl)ccc3c(=O)n2Cc2ccccc2)C(C)C)cc1 [ispinesib]
Outline: as §1

Measured: log2 fold change

IFI30 (UniProt P13284)
inactive: [1] 0.04 | filanesib 0.061 | zotarolimus 0.06 | idasanutlin 0.027 | alisertib -0.11 | [2] -0.133 | gefitinib -0.035 | [3] 0.01 | lapatinib 0.147 | pictilisib -0.02 | [4] 0.013 | crizotinib -0.011 | [5] -0.083 | [6] -0.02 | duvelisib -0.129 | gandotinib 0.042 | tozasertib 0.027 | [7] 0.035 | doramapimod -0.044 | ispinesib 0.002

GGT7 (UniProt Q9UJ14)
Sequence of UniProt Q9UJ14 (Q9UJ14 whole entry, looked up): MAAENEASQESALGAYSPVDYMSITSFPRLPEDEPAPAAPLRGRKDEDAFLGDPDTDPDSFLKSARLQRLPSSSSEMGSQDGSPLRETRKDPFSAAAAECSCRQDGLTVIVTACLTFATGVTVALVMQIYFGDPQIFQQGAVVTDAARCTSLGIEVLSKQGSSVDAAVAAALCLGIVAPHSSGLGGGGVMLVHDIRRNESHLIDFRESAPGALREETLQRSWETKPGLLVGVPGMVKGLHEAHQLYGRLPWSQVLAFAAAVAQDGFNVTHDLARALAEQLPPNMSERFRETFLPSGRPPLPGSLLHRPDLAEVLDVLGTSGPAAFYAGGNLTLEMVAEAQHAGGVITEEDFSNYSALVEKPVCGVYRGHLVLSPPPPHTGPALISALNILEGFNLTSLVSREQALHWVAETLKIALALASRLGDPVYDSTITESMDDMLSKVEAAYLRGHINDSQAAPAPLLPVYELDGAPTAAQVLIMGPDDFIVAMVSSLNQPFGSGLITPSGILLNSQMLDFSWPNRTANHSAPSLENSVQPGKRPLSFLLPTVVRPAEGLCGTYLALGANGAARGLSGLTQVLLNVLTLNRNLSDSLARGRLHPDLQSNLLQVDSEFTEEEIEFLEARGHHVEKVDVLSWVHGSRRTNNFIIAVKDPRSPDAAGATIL
inactive: [1] 0.044 | filanesib 0.081 | zotarolimus -0.03 | idasanutlin -0.039 | alisertib -0.07 | [2] -0.098 | gefitinib 0.055 | [3] 0.05 | lapatinib -0.062 | pictilisib 0.143 | [4] 0.035 | crizotinib 0.013 | [5] -0.128 | [6] 0.013 | duvelisib -0.045 | gandotinib -0.03 | tozasertib -0.049 | [7] -0.091 | doramapimod 0.023 | ispinesib -0.032

FAM91A1 (UniProt Q658Y4)
Sequence of UniProt Q658Y4 (Q658Y4 whole entry, looked up): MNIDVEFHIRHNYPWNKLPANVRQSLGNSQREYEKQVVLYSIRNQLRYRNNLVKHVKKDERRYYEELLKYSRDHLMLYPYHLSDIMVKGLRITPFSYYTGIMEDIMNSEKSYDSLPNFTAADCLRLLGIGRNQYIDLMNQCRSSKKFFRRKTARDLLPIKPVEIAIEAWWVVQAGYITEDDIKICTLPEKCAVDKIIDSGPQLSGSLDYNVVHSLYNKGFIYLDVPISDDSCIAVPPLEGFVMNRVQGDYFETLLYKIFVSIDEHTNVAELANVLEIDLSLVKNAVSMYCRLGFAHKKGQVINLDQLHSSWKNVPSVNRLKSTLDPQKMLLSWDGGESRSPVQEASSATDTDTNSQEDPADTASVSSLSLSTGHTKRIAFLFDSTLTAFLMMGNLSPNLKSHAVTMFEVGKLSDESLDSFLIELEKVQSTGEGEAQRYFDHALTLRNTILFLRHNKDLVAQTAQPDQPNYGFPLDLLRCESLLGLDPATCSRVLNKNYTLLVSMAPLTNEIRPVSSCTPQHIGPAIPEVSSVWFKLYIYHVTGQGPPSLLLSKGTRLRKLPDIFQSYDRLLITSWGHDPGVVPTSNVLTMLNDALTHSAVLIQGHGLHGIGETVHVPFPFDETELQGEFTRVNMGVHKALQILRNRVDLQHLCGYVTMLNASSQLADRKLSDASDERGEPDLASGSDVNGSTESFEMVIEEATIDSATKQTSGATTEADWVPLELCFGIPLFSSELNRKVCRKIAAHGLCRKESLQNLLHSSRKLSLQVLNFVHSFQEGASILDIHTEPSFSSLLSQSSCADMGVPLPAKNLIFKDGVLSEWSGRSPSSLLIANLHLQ
inactive: [1] -0.081 | filanesib -0.059 | zotarolimus 0.029 | idasanutlin -0.044 | alisertib -0.076 | [2] -0.003 | gefitinib -0.013 | [3] 0.035 | lapatinib 0.045 | pictilisib -0.047 | [4] -0.11 | crizotinib -0.006 | [5] 0.192 | [6] -0.034 | duvelisib -0.008 | gandotinib -0.08 | tozasertib 0.022 | [7] -0.001 | doramapimod -0.012 | ispinesib 0.014

HSPA8 (UniProt E9PK54)
inactive: [1] 0.011 | filanesib 0.033 | zotarolimus -0.015 | idasanutlin -0.037 | alisertib -0.186 | [2] -0.208 | gefitinib -0.077 | [3] -0.002 | lapatinib 0.17 | pictilisib -0.071 | [4] -0.05 | crizotinib -0.023 | [5] -0.272 | [6] 0.334 | duvelisib -0.05 | gandotinib 0.01 | tozasertib 0.033 | [7] 0.088 | doramapimod 0.143 | ispinesib 0.012

HDHD2 (UniProt Q9H0R4)
Sequence of UniProt Q9H0R4 (Q9H0R4 whole entry, looked up): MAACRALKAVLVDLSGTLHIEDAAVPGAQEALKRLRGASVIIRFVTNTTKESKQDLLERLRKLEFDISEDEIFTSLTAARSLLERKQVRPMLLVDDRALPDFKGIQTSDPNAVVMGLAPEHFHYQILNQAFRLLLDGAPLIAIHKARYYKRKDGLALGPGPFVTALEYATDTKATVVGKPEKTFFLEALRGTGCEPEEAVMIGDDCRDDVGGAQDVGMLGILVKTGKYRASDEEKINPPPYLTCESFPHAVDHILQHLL
inactive: [1] 0.048 | filanesib -0.097 | zotarolimus -0.027 | idasanutlin 0.006 | alisertib -0.06 | [2] -0.007 | gefitinib 0.024 | [3] 0.085 | lapatinib -0.03 | pictilisib -0.011 | [4] -0.11 | crizotinib -0.031 | [5] -0.01 | [6] 0.001 | duvelisib -0.019 | gandotinib 0 | tozasertib -0.039 | [7] -0.023 | doramapimod -0.081 | ispinesib 0.004

GNL1 (UniProt P36915)
Sequence of UniProt P36915 (P36915 whole entry, looked up): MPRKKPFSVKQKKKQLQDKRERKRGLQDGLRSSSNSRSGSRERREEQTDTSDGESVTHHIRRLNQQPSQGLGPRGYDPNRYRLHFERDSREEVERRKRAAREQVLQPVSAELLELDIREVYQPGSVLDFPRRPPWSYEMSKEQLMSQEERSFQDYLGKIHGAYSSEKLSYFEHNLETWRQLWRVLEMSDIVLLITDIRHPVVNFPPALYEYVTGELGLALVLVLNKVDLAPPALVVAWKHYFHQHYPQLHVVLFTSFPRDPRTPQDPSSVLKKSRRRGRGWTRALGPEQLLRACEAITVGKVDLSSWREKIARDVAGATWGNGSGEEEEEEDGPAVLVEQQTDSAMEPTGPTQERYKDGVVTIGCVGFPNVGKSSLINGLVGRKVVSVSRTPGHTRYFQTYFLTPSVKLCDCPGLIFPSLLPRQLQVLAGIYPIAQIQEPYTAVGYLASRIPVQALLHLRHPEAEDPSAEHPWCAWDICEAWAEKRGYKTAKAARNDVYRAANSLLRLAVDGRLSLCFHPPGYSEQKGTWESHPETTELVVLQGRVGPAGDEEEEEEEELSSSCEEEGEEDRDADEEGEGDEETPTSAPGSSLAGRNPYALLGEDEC
inactive: [1] 0.047 | filanesib -0.066 | zotarolimus 0.049 | idasanutlin -0.056 | alisertib -0.107 | [2] 0.039 | gefitinib 0.031 | [3] 0.061 | lapatinib 0.011 | pictilisib 0.04 | [4] 0.051 | crizotinib -0.014 | [5] 0.162 | [6] -0.011 | duvelisib 0.013 | gandotinib 0.028 | tozasertib -0.014 | [7] 0.052 | doramapimod -0.019 | ispinesib 0.087

FOXK1 (UniProt P85037)
active: zotarolimus 1 | [4] -1.1 | gandotinib -1.34
inactive: [1] -0.002 | filanesib 0.361 | idasanutlin -0.123 | alisertib -0.038 | [2] 0.526 | gefitinib 0.516 | [3] 0.774 | lapatinib 0.085 | pictilisib 0.584 | crizotinib 0.336 | [5] 0.897 | [6] -0.482 | duvelisib 0.582 | tozasertib 0.127 | [7] -0.148 | doramapimod -0.126 | ispinesib 0.373

GLUL (UniProt P15104)
Sequence of UniProt P15104 (P15104 whole entry, looked up): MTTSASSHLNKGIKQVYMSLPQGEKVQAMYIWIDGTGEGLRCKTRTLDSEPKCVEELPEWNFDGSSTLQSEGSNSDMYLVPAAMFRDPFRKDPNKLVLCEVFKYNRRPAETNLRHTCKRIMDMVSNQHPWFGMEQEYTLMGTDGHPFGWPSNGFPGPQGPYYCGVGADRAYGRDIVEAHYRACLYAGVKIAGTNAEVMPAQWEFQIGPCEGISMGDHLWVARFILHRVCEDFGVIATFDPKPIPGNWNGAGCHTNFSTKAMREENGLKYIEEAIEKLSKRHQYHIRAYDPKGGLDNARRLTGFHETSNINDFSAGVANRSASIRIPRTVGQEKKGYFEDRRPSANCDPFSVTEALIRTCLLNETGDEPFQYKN
active: [3] -0.225 | [5] -0.267
inactive: [1] 0.11 | filanesib 0.002 | zotarolimus -0.154 | idasanutlin 0.032 | alisertib -0.013 | [2] -0.061 | gefitinib 0.01 | lapatinib -0.032 | pictilisib -0.001 | [4] -0.07 | crizotinib 0.008 | [6] 0.062 | duvelisib 0.035 | gandotinib -0.014 | tozasertib -0.014 | [7] -0.047 | doramapimod -0.126 | ispinesib 0.005

HMGB3 (UniProt O15347)
Sequence of UniProt O15347 (O15347 whole entry, looked up): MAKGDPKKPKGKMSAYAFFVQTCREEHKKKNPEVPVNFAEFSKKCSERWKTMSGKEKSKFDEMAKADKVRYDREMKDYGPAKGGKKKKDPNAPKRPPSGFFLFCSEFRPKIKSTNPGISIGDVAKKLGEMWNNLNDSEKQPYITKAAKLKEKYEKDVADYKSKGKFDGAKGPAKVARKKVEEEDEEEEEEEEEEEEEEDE
inactive: [1] 0.037 | filanesib -0.001 | zotarolimus 0.012 | idasanutlin 0.045 | alisertib -0.064 | [2] -0.031 | gefitinib -0.033 | [3] 0 | lapatinib 0.062 | pictilisib -0.044 | [4] 0.045 | crizotinib 0.026 | [5] -0.018 | [6] -0.071 | duvelisib 0.01 | gandotinib 0.01 | tozasertib 0.029 | [7] -0.001 | doramapimod 0.002 | ispinesib 0.1

ICAM1 (UniProt P05362)
Sequence of UniProt P05362 (P05362 whole entry, looked up): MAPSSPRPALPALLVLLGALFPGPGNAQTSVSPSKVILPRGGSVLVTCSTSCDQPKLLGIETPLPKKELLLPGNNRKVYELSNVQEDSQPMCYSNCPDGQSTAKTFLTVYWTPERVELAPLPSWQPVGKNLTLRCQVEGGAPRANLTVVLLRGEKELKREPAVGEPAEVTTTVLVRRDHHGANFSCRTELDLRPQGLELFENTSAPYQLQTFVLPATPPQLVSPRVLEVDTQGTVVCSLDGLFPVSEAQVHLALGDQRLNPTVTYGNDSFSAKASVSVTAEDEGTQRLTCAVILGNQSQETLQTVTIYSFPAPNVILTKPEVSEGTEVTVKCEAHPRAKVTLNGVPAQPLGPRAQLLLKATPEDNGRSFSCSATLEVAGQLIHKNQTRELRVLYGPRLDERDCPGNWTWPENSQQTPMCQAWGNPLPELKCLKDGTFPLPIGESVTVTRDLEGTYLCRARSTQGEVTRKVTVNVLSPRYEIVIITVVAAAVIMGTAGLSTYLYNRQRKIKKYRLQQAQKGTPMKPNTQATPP
inactive: [1] -0.018 | filanesib 0.132 | zotarolimus -0.038 | idasanutlin 0.042 | alisertib 0.002 | [2] 0.08 | gefitinib 0.029 | [3] 0.104 | lapatinib -0.028 | pictilisib 0 | [4] 0.052 | crizotinib 0.142 | [5] 0.026 | [6] -0.069 | duvelisib 0.024 | gandotinib -0.134 | tozasertib -0.062 | [7] -0.054 | doramapimod -0.012 | ispinesib 0.121

GLRX3 (UniProt O76003)
Sequence of UniProt O76003 (O76003 whole entry, looked up): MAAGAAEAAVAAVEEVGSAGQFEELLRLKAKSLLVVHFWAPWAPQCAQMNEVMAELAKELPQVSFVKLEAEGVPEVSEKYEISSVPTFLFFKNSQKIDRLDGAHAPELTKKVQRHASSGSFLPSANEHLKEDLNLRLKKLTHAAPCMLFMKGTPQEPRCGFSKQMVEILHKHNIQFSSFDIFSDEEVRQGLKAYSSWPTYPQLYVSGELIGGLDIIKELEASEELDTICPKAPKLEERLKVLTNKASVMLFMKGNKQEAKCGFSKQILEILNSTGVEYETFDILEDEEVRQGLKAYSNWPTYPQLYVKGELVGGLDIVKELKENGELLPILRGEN
inactive: [1] 0.005 | filanesib -0.056 | zotarolimus 0.056 | idasanutlin -0.001 | alisertib -0.063 | [2] 0.012 | gefitinib -0.009 | [3] -0.018 | lapatinib 0.062 | pictilisib -0.003 | [4] 0.03 | crizotinib 0.098 | [5] 0.06 | [6] -0.068 | duvelisib 0.043 | gandotinib -0.094 | tozasertib 0.077 | [7] 0.041 | doramapimod -0.075 | ispinesib 0.068

GOLPH3 (UniProt Q9H4A6)
Sequence of UniProt Q9H4A6 (Q9H4A6 whole entry, looked up): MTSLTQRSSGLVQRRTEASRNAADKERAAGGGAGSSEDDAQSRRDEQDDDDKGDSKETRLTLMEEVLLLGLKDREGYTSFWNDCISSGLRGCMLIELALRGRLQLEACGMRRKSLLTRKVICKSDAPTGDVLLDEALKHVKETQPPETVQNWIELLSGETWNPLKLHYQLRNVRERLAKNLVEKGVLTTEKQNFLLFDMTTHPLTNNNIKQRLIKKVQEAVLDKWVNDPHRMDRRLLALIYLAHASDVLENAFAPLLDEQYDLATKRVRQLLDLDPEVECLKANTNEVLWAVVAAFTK
inactive: [1] 0.011 | filanesib -0.03 | zotarolimus 0.048 | idasanutlin -0.057 | alisertib -0.024 | [2] 0.131 | gefitinib 0.023 | [3] 0.012 | lapatinib -0.055 | pictilisib -0.051 | [4] -0.028 | crizotinib 0.176 | [5] 0.006 | [6] -0.038 | duvelisib 0.047 | gandotinib -0.112 | tozasertib 0.024 | [7] 0.012 | doramapimod -0.011
active: ispinesib 0.379

FDXR isoform 7 (UniProt P22570)
inactive: [1] -0.005 | filanesib -0.122 | zotarolimus 0.021 | idasanutlin -0.179 | alisertib -0.019 | [2] 0.06 | gefitinib 0.048 | [3] 0.074 | lapatinib -0.057 | pictilisib 0.201 | [4] 0.038 | crizotinib -0.036 | [5] 0.117 | [6] -0.01 | duvelisib 0.11 | gandotinib -0.064 | tozasertib -0.105 | [7] 0.023 | doramapimod -0.013 | ispinesib -0.138

FLNA (UniProt P21333)
inactive: [1] 0.042 | filanesib 0.026 | zotarolimus 0.043 | idasanutlin -0.066 | alisertib 0.036 | [2] 0.039 | gefitinib 0.03 | [3] -0.095 | lapatinib -0.049 | pictilisib 0.031 | [4] 0.014 | crizotinib -0.078 | [5] -0.01 | [6] 0.04 | duvelisib -0.014 | gandotinib -0.045 | tozasertib 0.108 | [7] 0.127 | doramapimod -0.013 | ispinesib -0.025

GLS isoform 3 (UniProt O94925)
Sequence of UniProt O94925 (O94925 whole entry, looked up): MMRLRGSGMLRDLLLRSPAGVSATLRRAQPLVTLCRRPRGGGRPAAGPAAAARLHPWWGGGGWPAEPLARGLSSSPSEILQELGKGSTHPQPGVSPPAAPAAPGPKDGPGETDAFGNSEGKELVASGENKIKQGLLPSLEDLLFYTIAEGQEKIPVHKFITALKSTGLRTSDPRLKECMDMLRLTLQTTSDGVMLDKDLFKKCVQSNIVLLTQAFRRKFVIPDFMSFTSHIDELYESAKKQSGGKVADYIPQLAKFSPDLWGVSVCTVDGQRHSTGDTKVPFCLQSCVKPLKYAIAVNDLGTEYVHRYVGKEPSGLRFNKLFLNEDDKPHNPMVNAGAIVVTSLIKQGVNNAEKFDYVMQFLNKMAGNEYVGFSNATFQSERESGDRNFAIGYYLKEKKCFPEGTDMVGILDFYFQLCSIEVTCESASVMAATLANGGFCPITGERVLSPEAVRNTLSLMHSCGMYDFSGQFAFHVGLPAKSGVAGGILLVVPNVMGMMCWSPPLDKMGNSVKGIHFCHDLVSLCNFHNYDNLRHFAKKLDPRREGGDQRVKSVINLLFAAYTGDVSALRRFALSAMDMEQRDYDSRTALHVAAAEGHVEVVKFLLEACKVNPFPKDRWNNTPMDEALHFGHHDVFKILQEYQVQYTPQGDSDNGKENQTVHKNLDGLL
inactive: [1] -0.021 | filanesib -0.029 | zotarolimus 0.008 | idasanutlin -0.26 | alisertib -0.003 | [2] 0.216 | gefitinib 0.041 | [3] 0.031 | lapatinib 0 | pictilisib 0.078 | [4] 0.038 | crizotinib 0.021 | [5] 0.256 | [6] -0.007 | duvelisib 0.077 | gandotinib -0.264 | tozasertib 0.014 | [7] 0.064 | doramapimod 0.023 | ispinesib 0.219

GPX4 (UniProt P36969)
Sequence of UniProt P36969 (P36969 whole entry, looked up): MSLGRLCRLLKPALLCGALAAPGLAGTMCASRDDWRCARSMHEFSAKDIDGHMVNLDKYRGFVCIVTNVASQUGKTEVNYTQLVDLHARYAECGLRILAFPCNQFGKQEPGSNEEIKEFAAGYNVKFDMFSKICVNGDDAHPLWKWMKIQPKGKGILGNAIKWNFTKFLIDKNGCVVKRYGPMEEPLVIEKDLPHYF
inactive: [1] -0.035 | filanesib -0.011 | idasanutlin 0.032 | alisertib -0.02 | [2] 0.003 | gefitinib -0.004 | [3] 0.076 | lapatinib -0.036 | pictilisib -0.034 | [4] 0.014 | crizotinib 0.079 | [5] 0.011 | [6] -0.072 | duvelisib 0.055 | gandotinib 0.013 | tozasertib 0.023 | [7] -0.017 | doramapimod -0.039 | ispinesib 0.213
active: zotarolimus -0.248
